According to PubChem BioAssay (NCI):
Several values for one entry are separate records, joined by “and”; a condition that tells them apart may be missing. Equal entries are not always repeated. About 83,000 compounds went through this panel and 20% of them were active in at least one assay; those are over-represented in the sample as a whole.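 In brief: 96-well plates, 48 h treatment, single concentration, percent growth endpoint.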 Activity calls are given as the source filed them. How the source made its calls: active means growth percent below 10; inactive means the rest.

Legend:
Experiment in all cases: NCI-60 one-dose screen, 48 h (100 = growth as untreated, 0 = no growth, -100 = all killed)
Conditions in all cases: 10 µM unless noted
[1] = test system: NCI-H23 lung
[2] = test system: NCI-H226 lung
[3] = test system: NCI-H322M lung
[4] = test system: HOP-62 NSCLC
[5] = test system: NCI-H460 lung
[6] = test system: HOP-92 NSCLC
[7] = test system: NCI-H522 lung
[8] = test system: A549/ATCC NSCLC
[9] = test system: 786-0 renal
[10] = test system: COLO 205 colon

Row | Structure (SMILES) | growth [1] | growth [2] | growth [3] | growth [4] | growth [5] | growth [6] | growth [7] | growth [8] | growth [9] | growth [10]
1 | COc1cc2cc(Oc3ccc(NC(=O)Nc4ccc(F)c(C(F)(F)F)c4)cc3)c(C)nc2cc1OCCN(C)C | 102% (inactive) | 104% (inactive) | 102% (inactive) | 104% (inactive) | 101% (inactive) | 69.8% (inactive) | 96.1% (inactive) | 93.2% (inactive) | 88.8% (inactive) | 117% (inactive)
2 | CSc1ccc(C(=NNS(=O)(=O)c2ccc(C)cc2)c2ccc(Cl)cc2)cc1 | 94% (inactive) | 98% (inactive) | 92.7% (inactive) | 98.6% (inactive) | 104% (inactive) | 86.9% (inactive) | 94.4% (inactive) | 99.6% (inactive) | 104% (inactive) | 119% (inactive)
3 | CN1CCN(Cc2ccc(NC(=O)c3cncc(C#Cc4cnc5ccc(OCC(F)F)nn45)c3)cc2C(F)(F)F)CC1 | -51.2% (active) | -62.6% (active) | -35.4% (active) | -76.6% (active) | -85% (active) | -30.7% (active) | -75.9% (active) | -61.6% (active) | -90.3% (active) | -87.7% (active)
4 | CC(C)(C)Nc1nc2c(OCCc3ccccc3)cccn2c1-c1cccc(Oc2ccccc2)c1 | 11.1% (inactive) | 15.2% (inactive) | 15.8% (inactive) | 11.1% (inactive) | 8.14% (active) | -12.8% (active) | -26.1% (active) | 16.3% (inactive) | 8.48% (active) | -93.8% (active)
5 | C#C[C@]1(O)CC[C@H]2[C@@H]3CC=C4c5sc(N6CCN(C)CC6)nc5CC[C@]4(C)[C@H]3CC[C@@]21C | 57% (inactive) | 86.8% (inactive) | 77.4% (inactive) | 54.8% (inactive) | 49.2% (inactive) | 82.7% (inactive) | 28.1% (inactive) | 54.7% (inactive) | -39.2% (active) | 66.5% (inactive)
6 | O=C(Nc1ccc(Cl)c(C(F)(F)F)c1)Nc1ccc2oc(=O)ccc2c1 | 4.85% (active) | 26.6% (inactive) | 60.5% (inactive) | 73.4% (inactive) | 18.1% (inactive) | -1.84% (active) | 20.3% (inactive) | 39.8% (inactive) | 70.3% (inactive) | 58% (inactive)
7 | C1=CC(c2nn3c(-c4ccccc4)nnc3s2)=Cc2ccccc2O1 | 75.8% (inactive) | 31.7% (inactive) | 96.3% (inactive) | 105% (inactive) | 87.2% (inactive) | 55.9% (inactive) | 83.8% (inactive) | 89.7% (inactive) | 91.8% (inactive) | 90.2% (inactive)
8 | C/C=C/CC(C)C(O)[C@H](NC(=O)[C@@H]1CCCN1C(=O)[C@](C)(CC)NC(=O)CCCCCCCCC)C(=O)N[C@@](C)(CC)C(=O)N[C@@H](CCC(N)=O)C(=O)N[C@H](CCC(N)=O)C(=O)NC(C)(C)C(=O)NC(C)(C)C(=O)N[C@@H](CCC(N)=O)C(=O)N[C@H](CC(C)C)C(=O)N[C@H](CO)CC(C)C (stereo not given in full) | 68.4% (inactive) and -71.3% (active) | 49% (inactive) and -24.9% (active) | 69.8% (inactive) and -15.9% (active) | 56.3% (inactive) and -78.5% (active) | 63.6% (inactive) and -72.2% (active) | 75.3% (inactive) and -53.5% (active) | 14.7% (inactive) and -74.4% (active) | 76% (inactive) and 9.75% (active) | 47.7% (inactive) and -80.3% (active) | 48.7% (inactive) and -50.7% (active)
9 | C[C@H](Nc1ncnc2ccc(-c3cnc(Cl)c(NS(C)(=O)=O)c3)cc12)c1ccccc1 | -5.76% (active) | 1.56% (active) | -31.1% (active) | -16.3% (active) | 4.11% (active) | -11.7% (active) | -48.8% (active) | -49.8% (active) | -6.23% (active) | -93.2% (active)
10 | COC(=O)c1ccc(NC2=C(Cl)C(=O)C(C)=C(C)C2=O)cc1 | 68.5% (inactive) | 72.9% (inactive) | 99.6% (inactive) | 66.2% (inactive) | 79.3% (inactive) | 64.9% (inactive) | 53.1% (inactive) | 81.5% (inactive) | 84.9% (inactive) | 104% (inactive)
11 | O=C(/C=C/c1cccc(F)c1)c1cccc(OCCCCOc2cccc(C(=O)/C=C/c3cccc(F)c3)c2)c1 | 102% (inactive) | 103% (inactive) | 102% (inactive) | 114% (inactive) | 100% (inactive) | 139% (inactive) | 93.4% (inactive) | 104% (inactive) | 106% (inactive) | 117% (inactive)
12 | CCN(CC)c1ccc(/C=N/NC(=O)c2ccc(NS(C)(=O)=O)cc2)cc1 | 36.5% (inactive) | 51.8% (inactive) | 27.3% (inactive) | 17.4% (inactive) | 8.88% (active) | 80% (inactive) | 21.8% (inactive) | 29.9% (inactive) | 13.5% (inactive) | 13.9% (inactive)
13 | COc1ccc(/C=N/NC(=O)c2c(N)nn(C)c2Nc2ccccc2)cc1 | 66.9% (inactive) | 51.6% (inactive) | 90% (inactive) | 38.8% (inactive) | 14.6% (inactive) | 46.8% (inactive) | 19.3% (inactive) | 57.1% (inactive) | 58% (inactive) | 35.8% (inactive)
14 | CC(=O)c1c([Si](C)(C)C)c2cc(C#N)ccn2c1C(=O)c1ccc(Br)cc1 | 84.1% (inactive) | 76.9% (inactive) | 85.3% (inactive) | 88.3% (inactive) | 95.5% (inactive) | 81.9% (inactive) | 70.5% (inactive) | 90.3% (inactive) | 76.5% (inactive) | 104% (inactive)
15 | Nc1ccc(Nc2ncnc3sc4c(c23)CCN(Cc2ccccc2)C4)cc1 | 102% (inactive) | 91.5% (inactive) | 101% (inactive) | 103% (inactive) | 105% (inactive) | 92.2% (inactive) | 91.3% (inactive) | 100% (inactive) | 105% (inactive) | 115% (inactive)
